# Screens from PubChem BioAssay.
# GDH-TPI counter-1: GDH-TPI coupled enzyme inhibition counter-screen | GDH-TPI coupled enzyme counterscreen, NADH absorbance | inhibition, % at 4.8 µM | 360,000 tested, 1.2% active; in the data active means inhibition above about 30%
# UGM FP inh: inhibitors of M. tuberculosis UDP-galactopyranose mutase. inhibition, % at 10 µM. AID 504406. P9WIQ1. purified UGM, fluorescence polarization probe displacement. 320,000 tested, 0.06% active; in the data active means inhibition above about 10%, passing the limit was not always enough
# Target sequence (P9WIQ1 whole entry, looked up): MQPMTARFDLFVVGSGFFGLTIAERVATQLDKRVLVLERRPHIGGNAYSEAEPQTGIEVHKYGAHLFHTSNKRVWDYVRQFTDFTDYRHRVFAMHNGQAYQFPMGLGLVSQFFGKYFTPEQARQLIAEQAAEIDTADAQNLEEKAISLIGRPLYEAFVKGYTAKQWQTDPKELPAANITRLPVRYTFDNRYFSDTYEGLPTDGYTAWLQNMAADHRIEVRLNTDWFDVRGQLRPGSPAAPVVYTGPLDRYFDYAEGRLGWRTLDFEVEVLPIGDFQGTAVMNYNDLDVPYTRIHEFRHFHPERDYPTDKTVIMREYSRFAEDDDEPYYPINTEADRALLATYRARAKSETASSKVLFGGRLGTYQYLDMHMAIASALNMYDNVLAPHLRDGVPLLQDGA
# FBA Mtb inh: inhibits M. tuberculosis FBA enzyme; 360,000 tested, 2.3% active; inhibition, % at 1 µM; P9WQA3; AID 588726; purified M. tuberculosis FBA, fluorescence read-out
# Vc quorum ag: induces V. cholerae light production without autoinducers; activation, % at 18.7 µM; V. cholerae BH1578 lux reporter, luminescence, 6 h; 350,000 tested, 0.16% active; in the data active means activation mostly above about 9.7%, no sharp cut-off
# Rv3671c inh: inhibits the M. tuberculosis serine protease Rv3671c; P9WHR9; inhibition, % at 5.96 µM; 320,000 tested, 0.048% active; AID 2606; in the data active means inhibition above about 38%;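 further: extracellular domain of Rv3671c used as enzyme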
# RecA splice inh: inhibitors of M. tuberculosis RecA intein splicing. AID 2221. P9WHJ3. 290,000 tested, 0.75% active. cell-free RecA intein splicing, fluorescence. inhibition, % (no concentration beside the values); in the data active means inhibition above about 30%
# Mtb FBA inh conf: confirmation of M. tuberculosis fructose-bisphosphate aldolase inhibitors; 5,600 tested, 78% active; purified M. tuberculosis FBA, fluorescence read-out; inhibition, % at 1 µM; shares compounds with FBA Mtb inh
# GDH-TPI counter-2: GDH-TPI inhibition counter-screen for FBA inhibitors; shares compounds with FBA Mtb inh; 5,600 tested, 81% active; AID 652141; inhibition, % at 1 µM; GDH-TPI coupled enzyme counterscreen, fluorescence; in the data active means inhibition above about 10%
# GDH-TPI dose: inhibits GDH-TPI coupling enzymes in dose response. shares compounds with FBA Mtb inh. GDH-TPI coupled enzyme assay, fluorescence, artifact counterscreen. IC50, µM. 170 tested, 79% active. AID 652145; call rule not given here
# Numbers stand for hits; – = inactive; · = no result shown; + = active, no number. Hits are enriched below; roughly 4.1% of the tested compounds scored in any of these assays. Unless noted, no stated cut-off is given here; in the data, active means inhibition above about 27%; inactive means the rest.
SMILES,GDH-TPI counter-1,UGM FP inh,FBA Mtb inh,Vc quorum ag,Rv3671c inh,RecA splice inh,Mtb FBA inh conf,GDH-TPI counter-2,others
CC(C)(NC(=O)c1cc(Cl)c2ccccc2c1O)C(=O)O,–,–,56,–,–,–,66,57,
Clc1cc2c(cc1/C=N/Nc1nc(N3CCOCC3)nc(N3CCOCC3)n1)OCO2,–,–,–,–,–,–,·,·,
Cc1cc(N2CCN(c3ccccc3)CC2)nc2ccccc12,–,–,–,–,–,–,·,·,
O=c1[nH]c(=O)n(Cc2ccccc2)c2nc(-c3ccco3)cc(C(F)(F)F)c12,–,–,27.4,26.8,–,–,71.7,64.2,
COc1cccc(-c2c(C(=O)N/N=C/c3ccsc3)nnn2-c2nonc2N)c1,–,–,–,–,–,–,·,·,
COc1ccc(NC(=O)COC(=O)CO/N=C(\C)c2ccc3c(c2)OCO3)cc1S(N)(=O)=O,–,–,–,–,–,·,·,·,
Nc1cccc2c1C(=O)N(CCOc1ccccc1F)C2=O,–,–,–,–,–,–,·,·,
COc1ccc(-c2oc3ccc(N4CCOCC4)cc3c2C#CCO)cc1,47,–,33,–,–,–,48,35,
Cc1ccc(CC(=O)OCC(=O)c2ccc[nH]2)cc1C,–,–,–,–,–,·,·,·,
O=C(N/N=C/c1cccs1)c1ccc2c(c1)OCO2,–,–,–,–,–,–,·,·,
CCCC(=O)N1CCCC1(C)C(=O)NCc1c(F)ccc(C)c1F (stereo unspecified),–,·,–,–,·,·,·,·,
CC1(Cc2ccc(F)cc2)C(=O)Nc2ccc(-c3cccnc3)cc21 (stereo unspecified),–,·,–,–,·,·,·,·,
O=c1oc2cc(O)ccc2c2ccccc12,–,–,–,–,–,–,·,·,
Cc1ccc(-c2nc3cc(NS(=O)(=O)c4ccc(C)cc4)ccc3o2)cc1,–,–,33,–,–,–,45,28,
CCCc1cc(=O)n2[nH]c(C)c(-c3ccccc3)c2n1,–,–,27,–,–,–,–,–,
CCOc1ccc(C2SCC(=O)N2c2c(C)n(C)n(-c3ccccc3)c2=O)cc1 (stereo unspecified),–,–,96.3,–,–,–,–,–,
S=c1[nH]c(-c2ccccc2)cn1/N=C/c1cccc2ccccc12,–,–,33,–,–,–,–,–,GDH-TPI dose=–
O=Cc1ccc(N2CCCCC2)cc1,–,–,–,–,–,–,·,·,
COc1ccc(-c2coc3cc(O)ccc3c2=O)cc1,–,–,35,–,–,–,121,94,
O=C(COc1ccc2c3c(c(=O)oc2c1)CCC3)N[C@@H](Cc1ccccc1)C(=O)O,–,–,27,–,–,–,–,–,
CN1CCN(S(=O)(=O)c2cccc(C(=O)NCc3ccc(Cl)cc3)c2)CC1,–,–,64,–,–,–,48,44,
Cc1c(C)c2ccc(OC(C)C(=O)N3CC[C@@]4(O)CCCC[C@H]4C3)c(C)c2oc1=O (stereo partly specified),–,–,69.2,–,–,–,53.3,41.2,
Nc1c(C(=O)NCc2ccccc2)c2nc3ccccc3nc2n1CCCN1CCOCC1,–,–,58,–,–,–,146,114,
NC(=O)C1CCN(c2nc(-c3cccs3)cs2)CC1,–,–,–,–,–,·,·,·,
O=C(COc1ccc2ccc(=O)oc2c1)N1CCC(C(=O)O)(c2ccccc2)CC1,–,–,27.1,–,–,–,+,+,
SMILES,GDH-TPI counter-1,UGM FP inh,FBA Mtb inh,Vc quorum ag,Rv3671c inh,RecA splice inh,Mtb FBA inh conf,GDH-TPI counter-2,others
COc1ccc(-c2c(C(F)(F)F)[nH]n3c(=O)cc(-c4ccccc4)nc23)cc1,–,–,39,–,–,–,88,84,
C/C(=N\O)c1ccco1,–,–,–,–,–,·,·,·,
CC(Oc1cc2oc(=O)c3c(c2cc1Cl)CCC3)C(=O)NC1CC(C)(C)NC(C)(C)C1 (stereo unspecified),–,–,–,–,–,–,·,·,
COCCOC(=O)CSc1ncccc1-c1nc2cc(C)c(C)cc2[nH]1,–,–,30,–,–,–,191,156,
COc1ccc(-c2nnc(SC)nc2-c2ccc(OC)c([N+](=O)[O-])c2)cc1[N+](=O)[O-],–,–,–,–,–,–,·,·,
CN(C)CCCNC(=O)C[C@H]1C[C@H](C(=O)N2CCCCC2)[C@@]2(C)c3[nH]c4cc(-c5ccco5)ccc4c3CCN2C1=O,–,·,34,–,·,·,41,34,
CCCCN1C(=O)C(CC(=O)NC2CC2)CC(C(=O)N(C(C)C)C(C)C)=C1C (stereo unspecified),–,·,–,–,·,·,·,·,
O=C(NC1CCCCC1)c1ccc2ccccc2c1O,–,·,28,–,·,·,–,–,
COc1ccc2cc(C(=O)C3CCCN(C(=O)C4=NN(C)C(=O)CC4)C3)ccc2c1 (stereo unspecified),–,–,63,–,–,–,85,52,
O=C(Nc1ccccc1OC(=O)c1ccccc1)c1ccccc1,–,·,–,–,·,·,·,·,
O=C(O)c1c(Cl)cccc1Cl,–,–,–,–,–,·,·,·,
Cc1ccsc1C(=O)N1CCC1(C)C(=O)NS(=O)(=O)c1ccc(Br)cc1 (stereo unspecified),–,·,–,–,·,·,·,·,
CCCCNC(=S)Nc1ccc(-c2nc3ccc(C)cc3s2)cc1,–,–,56,–,–,–,–,–,
CC(C)c1cc(C(=O)N2CCCC(Nc3ccc(F)cc3)C2)nc(N)n1 (stereo unspecified),–,–,–,–,–,–,·,·,
COC(=O)c1ccc(CNC(=O)/C=C/[C@H]2O[C@@H](n3cc(C)c(=O)[nH]c3=O)C[C@@H]2O)cc1,·,·,–,·,·,·,·,·,
COc1ccc2oc(C(=O)OCC(=O)NC3CCCC3)c(C)c2c1,–,–,38.2,–,–,–,131.6,112.6,
CC(C)NC(=O)Nc1ccc2c(c1)C(=O)N([C@H](C)CO)C[C@H](C)[C@@H](CN(C)Cc1ccc(C(F)(F)F)cc1)OCCCC[C@H](C)O2,–,·,–,–,·,·,·,·,
CCC1C(=O)n2nc(-c3ccccc3)cc2N=C1C (stereo unspecified),–,–,40,–,–,–,+,145,
COCCNC(=O)c1c(NC(=O)c2ccco2)n(Cc2ccccc2)c2nc3ccccc3nc12,–,–,74.8,·,–,–,64.6,64.8,
COc1ccc2nc(NCCNC(=S)NCCCN3CCOCC3)c(C#N)cc2c1,–,–,–,–,–,–,·,·,
Nc1nc2cc(Cl)c(Br)cc2o1,–,·,–,–,·,·,·,·,
Cc1ccc(NC(=O)Cn2c(/C=C/c3ccccc3)nc3ccccc32)cc1C,–,–,29,–,–,–,68,53,
COc1ccc(S(=O)(=O)N2CCN(C(=O)C3CC(=O)N(c4ccccc4F)C3)CC2)cc1OC (stereo unspecified),–,·,33,–,·,·,150,94,
COc1ccccc1C(=O)NC(=O)COC(=O)c1cnccn1,–,·,–,–,·,·,·,·,
O=c1oc2ccccc2cc1-c1csc(NN=C2CCCCC2)n1,–,–,–,–,–,–,·,·,
